The values below come from PubChem BioAssay (EPA / NIEHS).

SMILES strings stand for the structures. Records with an inconclusive call do not appear. The source made the active and inactive calls. Rule for the calls: active = hit-call score of the fitted dose curve at least 0.9, where 1 is the maximum; inconclusive = response in the unintended direction; inactive = score below 0.9.

Read-out in this test: xenobiotic metabolism (CYP1A1), CYP1A1 (gene 1543)
The test is described as follows: CLD_CYP1A1_24hr: CellzDirect (CLD) Gene Expression Assay for xenobiotic metabolism (CYP1A1) at 24 hours (AID 2283673). The method, then: CLD_24hr is a cell-based, multiplexed-readout assay that uses hepatocyte, a human liver primary cell, with measurements taken at 24 hours after chemical dosing in a 96-well plate.CLD_CYP1A1_24hr is one of 16 assay component(s) measured or calculated from the CLD_24hr assay. It is designed to make measurements of mRNA induction, a form of inducible reporter, as detected with chemiluminescence signals by Quantitative Nuclease Protection Assay (qNPA) technology.Data from the assay component CLD_CYP1A1_24hr was analyzed at the endpoint, CLD_CYP1A1_24hr, in the positive analysis fitting direction relative to DMSO as the negative control and baseline of activity. Using a type of inducible reporter, gain-of-signal activity can be used to understand changes in the reporter gene as they relate to the gene CYP1A1. Furthermore, this assay endpoint can be referred to as a primary readout. To generalize the intended target to other relatable targets, this assay endpoint is annotated to the cyp intended target family, where subfamily is xenobiotic metabolism.
Human hepatocyte cultures were treated daily for two consecutive days with fresh dosing solutions containing appropriate concentrations of the 320 ToxCast chemicals (chemical identities were blinded to CellzDirect and other ToxCast collaborators), vehicle control (0.2% DMSO), and positive control inducers as summarized in Table 1. Due to the large number of treatment groups and chemicals examined, the ToxCast chemicals were divided into two groups (spanning two independent cultures of hepatocytes from separate donor preparations (Hu778: ToxCast plates 1 and 2; Hu776: ToxCast plates 3 and 4). Each preparation of human hepatocyte cultures was treated with respective vehicle control, medium only control, set of six positive controls/reference chemicals for the five hepatic receptor pathways, and a subset of eight of the ToxCast chemicals (indoxacarb, pyrithiobac-sodium, norflurazon, cyhalofop-butyl, methomyl, thiram, acetochlor, and propiconazole). These replicate data, coupled with internal replicates designed within the blinded ToxCast chemical library, provided additional data to evaluate interindividual differences between hepatocyte preparations and their potential impact on chemical profiles.Cell morphology and integrity were evaluated using phase-contrast microscopy as an indicator of hepatocyte cell health (Tyson & Green, 1987). Cultures for each treatment group (i.e., media, vehicle [0.2% DMSO], positive control inducers [multiple concentrations], and the ToxCast chemicals [multiple concentrations]) were observed and cell morphology was assessed relative to vehicle control cultures at each harvest time point (0, 6, 24, or 48 h). […] Images were evaluated at the conclusion of the study to assess changes in cell integrity and account for the effects of chemical exposure on uncharacteristic changes in concentration-dependent gene expression profiles. The results from these determinations of apparent cytotoxicity were annotated (yes/no) alongside the corresponding qNPA data for reference.At the conclusion of each treatment period, hepatocyte cultures (96-well) were washed with 1 volume of HBSS, lysed by addition of 25 ul ArrayPlate lysis buffer (HTG, Tucson, AZ), and 70 ul/well of Denaturation Oil, denatured by incubation at 95C for 10 min, and frozen at approximately -70C until analysis by nuclease protection assay (qNPA) (Roberts et al., 2007). For qNPA analysis, cell lysates were thawed at 50C for approximately 30 min, qNPA probes were added, and samples were incubated at 95C for 10 min to begin the detection process by denaturing the target RNA, dissociating the duplexes and secondary structure hybridization. At the conclusion of the hybridization period, S1 nuclease reagent was added to each sample to digest all nonprotected nucleotides at 50C for 60-90 min. […]
On to `CCNc1nc(Cl)nc(NC(C)(C)C#N)n1`, for which the compound was classed as inactive.
Consider `CSc1nnc(C(C)(C)C)c(=O)n1N`, for which the compound was classed as inactive.
Usually AC50 stands for the concentration giving half of the maximal activity seen. For `CCOP(=S)(Oc1cnc(C(C)(C)C)nc1)OC(C)C` (stereo not given), the AC50 is 7.48 µM (active).
Consider `FC(F)C(F)(F)OCC(Cn1cncn1)c1ccc(Cl)cc1Cl` (stereo not given), for which the AC50 is 5.2 µM (active).
On the same count and under the same terms, the result for `CCOC(=O)CC(SP(=O)(OC)OC)C(=O)OCC` (stereo not given) reads 5.29 µM (active).
With `C#CC(C)(C)NC(=O)c1cc(Cl)cc(Cl)c1`, the compound was called inactive.
For `CNc1cnn(-c2cccc(C(F)(F)F)c2)c(=O)c1Cl`, the AC50 is 5.85 µM (active).
Take `CC(C)[C@H](C(=O)O[C@H](C#N)c1cccc(Oc2ccccc2)c1)c1ccc(Cl)cc1`: the outcome was inactive.
As to `CCOP(=S)(OCC)Oc1cc(C)nc(C(C)C)n1`, the AC50 was 6.62 µM (active).
Regarding `CCOC(=O)COc1cc(-c2nn(C)c(OC(F)F)c2Cl)c(F)cc1Cl`, the compound was called inactive.
Still for that read-out and setting: under `CCOP(=O)(OCC)Oc1cc(C)nc(C(C)C)n1` stands “inactive”.
As for `COc1cccc(C(=O)NN(C(=O)c2cc(C)cc(C)c2)C(C)(C)C)c1C`, the AC50 was 36.4 µM (active).
Turning to `CCCSP(=O)(OCC)Oc1ccc(Br)cc1Cl` (stereo not given), the AC50 is 20 µM (active).
Same read-out and setting: under `CCCOCC(=Nc1ccc(Cl)cc1C(F)(F)F)n1ccnc1` stands 2.36 µM (active).
Consider `CC(C)N(C(=O)SCC(Cl)=C(Cl)Cl)C(C)C`, for which the compound was classed as inactive.
As for `C[Si](Cn1cncn1)(c1ccc(F)cc1)c1ccc(F)cc1`, the AC50 was 2.21 µM (active).
On the same count and under the same terms, the result for `Nc1c(Cl)cc([N+](=O)[O-])cc1Cl` reads 9.35 µM (active).
Consider `CCCSP(=O)(OCC)SCCC`, for which the AC50 is 2.42 µM (active).
On the same count and under the same terms, under `CCOP(=S)(OCC)Oc1ccc2c(C)c(Cl)c(=O)oc2c1` stands 1.89 µM (active).
As for `CC(C1CC1)C(O)(Cn1cncn1)c1ccc(Cl)cc1` (stereo not given), the AC50 is 11.9 µM (active).
With `CNC(=O)ON=C(C)SC`, the compound was called inactive.
On to `CN1COCN(Cc2cnc(Cl)s2)C1=N[N+](=O)[O-]`, for which the call was inactive.
Take `CCc1cccc(C)c1N(C(=O)CCl)C(C)COC` (stereo not given): the AC50 was 4.65 µM (active).
Regarding `CON=C(C(=O)OC)c1ccccc1CON=C(C)c1cccc(C(F)(F)F)c1`, the result was inactive.
On the same count and under the same terms, the result for `CC[C@H](C)[C@H]1O[C@]2(C=C[C@@H]1C)C[C@@H]1C[C@@H](C/C=C(\C)[C@@H](O[C@H]3C[C@H](OC)[C@@H](O[C@H]4C[C@H](OC)[C@@H](NC)[C@H](C)O4)[C@H](C)O3)[C@@H](C)/C=C/C=C3\CO[C@@H]4[C@H](O)C(C)=C[C@@H](C(=O)O1)[C@]34O)O2` reads “inactive”.
As to `CSC1=N[C@@](C)(c2ccccc2)C(=O)N1Nc1ccccc1`, the AC50 is 3 µM (active).
The same measure, in the same setting: the result for `CCCCSP(=O)(SCCCC)SCCCC` reads 4.53 µM (active); that for `O=[N+]([O-])c1cc(C(F)(F)F)c(Cl)c([N+](=O)[O-])c1Nc1ncc(C(F)(F)F)cc1Cl`, 0.485 µM (active).
`Cc1ccn2nc(S(=O)(=O)Nc3c(F)cccc3F)nc2n1`: the outcome was inactive.
Take `C=C(C)[C@H]1Cc2c(ccc3c2O[C@@H]2COc4cc(OC)c(OC)cc4[C@@H]2C3=O)O1`: the AC50 was 3.38 µM (active).
The same measure, in the same setting: under `CCC(CC)Nc1c([N+](=O)[O-])cc(C)c(C)c1[N+](=O)[O-]` stands 20 µM (active); under `CCOP(=S)(OCC)SCCSCC`, 2.7 µM (active).
Same read-out and setting: the result for `CCC(=O)Nc1ccc(Cl)c(Cl)c1` reads 5.72 µM (active).
With `CCCCOC(=O)[C@@H](C)Oc1ccc(Oc2ccc(C#N)cc2F)cc1`, the result was inactive.
Turning to `CN(C)C(=O)Nc1cccc(C(F)(F)F)c1`, the AC50 was 2.41 µM (active).
Consider `C#CCC1=C(C)C(OC(=O)C2C(C=C(C)C)C2(C)C)CC1=O` (stereo not given), for which the AC50 is 20 µM (active).
For `CCOP(=O)(SC(C)CC)N1CCSC1=O` (stereo not given), the compound was called inactive.
As to `CCc1cccc(CC)c1N(COC)C(=O)CCl`, the AC50 was 3.06 µM (active).
With `CCCOc1nn(C(=O)NS(=O)(=O)c2ccccc2C(=O)OC)c(=O)n1C`, the compound was called inactive.
Turning to `CC1=NNC(=O)N(/N=C/c2cccnc2)C1`, the AC50 was 4.96 µM (active).
